This is an account of results in PMC4552634, “A New Set of Chemical Starting Points with Plasmodium falciparum Transmission-Blocking Potential for Antimalarial Drug Discovery” (PLoS ONE, 2015).

The % Inhibition is the change of the read-out against control, counted positive when it falls.

Molecules are shown by their SMILES. Where two headings read alike, the source gives them in different places. Among all 13,000 compounds or so, about 3,200 (25%) showed an effect of 50% or more. The list shows a part of the results.

This experiment has as its system P. falciparum stage V gametocytes. The arrangement: BacTiter-Glo ATP luminescence viability of purified stage V gametocytes in 384-well plates, per cent inhibition versus DMSO. Particulars: 48 h, 5 µM, inhibitor.

For the compound `COc1ccc2nccc([C@@H](O)CN3CCC(NC(=O)C(c4cc5ccccc5o4)N4CCC(Cc5ccccc5)CC4)CC3)c2c1` (stereo partly drawn) [TCMDC-140997], the “% Inhibition” value amounted to 26.99%. Regarding `COc1ccc2c(c1)S(=O)(=O)N=C(N1CCCC1c1ccc(Cl)c(Cl)c1)N2C` (stereo not drawn) [TCMDC-134209], the “% Inhibition” value is recorded as 3.235%. Consider `O=C(NCCc1cccc(Cl)c1Cl)c1ccc(N2CCN(c3ccncc3)CC2)nc1` [TCMDC-134587], for which the “% Inhibition” value is listed as 10.14%.

As to `Cc1cccc2[nH]c(-c3cccc(-c4ccc(NC(=O)CS(C)(=O)=O)cc4)c3)nc12` [TCMDC-136851], the “% Inhibition” value was -1.399%. With `[O-][S+]1c2ccccc2Sc2ccccc21` [TCMDC-124300], the “% Inhibition” value was found to be -7.237%.

As to `CCc1c(C)nc(-n2nc(C)cc2NC(=O)CCc2ccccc2)[nH]c1=O` [TCMDC-124934], the “% Inhibition” value is given as -11.5%. On to `CN1CCN(CC2(Nc3nccc(NCCc4cn(C)c5ccccc45)n3)CCCCC2)CC1` [TCMDC-135122], for which the “% Inhibition” value was determined as 114.3%. Regarding `CC(C)CCN1CCC(Oc2ccc(NC(=O)c3ccccc3)cc2Cl)CC1` [TCMDC-133977], the “% Inhibition” value came to 11.22%.

Regarding `c1nc2nc3c(c(Nc4ccc5c(c4)CCC5)n2n1)CCC3` [TCMDC-123573], the “% Inhibition” value amounted to -7.89%.

For `CC(C)CNCc1cccc(-c2cccc(CN(CCN(C)C)C(=O)Nc3ccccc3)c2)c1` [TCMDC-140592], the “% Inhibition” value turned out to be 108.6%.

`CCC(C)(C)C1CCc2nc(N)nc(N)c2C1` (stereo not drawn) [TCMDC-137870]: the “% Inhibition” value came to -20.62%. With `N=c1n(Cc2ccccc2)c2ccccc2n1CC(O)c1ccc(Cl)c(Cl)c1` (stereo not drawn) [TCMDC-124061], the “% Inhibition” value was 50.12%. In the case of `N=C(NCCCc1ccccc1)c1cccc(C(=N)NCCCc2ccccc2)n1` [TCMDC-137453], the “% Inhibition” value amounted to 100.2%.

Regarding `C(=Cc1nc2ccccc2s1)c1ccc2c(c1)OCCO2` [TCMDC-124539], the “% Inhibition” value is listed as 68.35%. On to `CCOC(=O)CCCOc1c(OC)cc(Cc2cnc(N)nc2N)cc1OC` [TCMDC-137899], for which the “% Inhibition” value was -8.343%. In the case of `COc1ccc(Cl)cc1N1CCN(CCCNC(=O)c2ccc(-c3nc4ccc(C(F)(F)F)cc4[nH]3)c(C)c2)CC1` [TCMDC-140121], the “% Inhibition” value is -20.72%.

In the case of `N#Cc1cc(N(CCCOc2cccc(OC(F)(F)F)c2)Cc2ccccc2C(F)(F)F)ccc1C(F)(F)F` [TCMDC-132783], the “% Inhibition” value worked out at -11.19%. As to `CN(C)CCN(C)Cc1ccc(-c2ccc(NC(=O)c3cccc(Cl)c3)cc2)cc1` [TCMDC-132593], the “% Inhibition” value is reported as 39.43%. For the compound `Fc1ccccc1COc1ccc(Nc2ncnc3ccc(I)cc23)cc1Cl` [TCMDC-138627], the “% Inhibition” value is recorded as 9.829%. As to `C=C(C)C1CC=C(CN2CCCC(n3ccc4cc(NC(=O)c5ccco5)ccc43)CC2)CC1` (stereo not drawn) [TCMDC-135090], the “% Inhibition” value is -20.08%. As for `Fc1cccc(COc2ccc(Nc3ncnc4sc(C#C[C@H]5CCCN5)cc34)cc2F)c1` [TCMDC-134429], the “% Inhibition” value is -0.575%. On the same count and under the same terms, to `COc1ccccc1C(=O)Nc1cccc(N2CCC(NCc3ccc(-n4cccn4)cc3)CC2)c1` [TCMDC-124643] belongs 0.3581%; to `c1ccc(-c2csc(Nc3nc4cc5c(cc4s3)OCO5)n2)nc1` [TCMDC-124550], 41.05%; to `COc1nc(N)ncc1C(=O)NC1CN2CCC1CC2` (stereo not drawn) [TCMDC-131574], 17.61%. On to `CS(=O)(=O)CCNCc1nc(-c2ccc3c(=O)[nH]cnc3c2)cs1` [TCMDC-138539], for which the “% Inhibition” value is 107%. Regarding `O=C(O)C(F)(F)F.c1ccc(CCNCc2ccc(-c3cccc(-c4nc5ccccc5[nH]4)c3)cc2)nc1` [TCMDC-132537], the “% Inhibition” value was determined as 93.06%. For the compound `CCN1CCC(N(Cc2ccc(-c3ccc(C(F)(F)F)cc3)cc2)C(=O)Cn2c(CCc3cccc(F)c3F)cc(=O)c3c2CCCC3)CC1` [TCMDC-141326], the “% Inhibition” value is 67.51%. For `COc1ccc(-c2cc3ncnc(N4CCN(CCN5CCCC5)CC4)c3s2)cc1` [TCMDC-125055], the “% Inhibition” value was -2.838%.

On to `O=C(/C=C/c1ccc(Cl)c(Cl)c1)Nc1cccc(CN2CCC(c3c[nH]c4ccccc34)CC2)c1` [TCMDC-139600], for which the “% Inhibition” value is on record as 0.6115%. Consider `CNCCNCc1ccc(-c2ccc(-c3nc4ccc(F)cc4[nH]3)cc2)cc1` [TCMDC-132832], for which the “% Inhibition” value was determined as 83.07%. On to `O=C(Nc1cccnc1)c1cc(-c2cccnc2)nc2ccc(Br)cc12` [TCMDC-125212], for which the “% Inhibition” value amounted to 10.18%. Still for that read-out and setting: then `Cc1cccc2nc(-c3cccc(-c4cccc(CNCCc5cccn5C)c4)c3)[nH]c12.O=C(O)C(F)(F)F` [TCMDC-132685], with -19.68%; and `CC(=O)C1(c2ccccc2)CCN(CCC2(c3ccc(Cl)c(Cl)c3)CN(C(=O)C3CCCC3)CCO2)CC1` (stereo not drawn) [TCMDC-135325], with -42.49%. Take `O=C(Nc1ccccc1)c1cccc(Nc2nccc(Nc3ccc(Oc4ccccc4)cc3)n2)c1` [TCMDC-138561]: the “% Inhibition” value is reported as 74.26%. On to `COc1ccc2ncc(F)c(C(O)CN3CCC(NCc4ccc5c(n4)NC(=O)CO5)CC3)c2c1` (stereo not drawn) [TCMDC-135530], for which the “% Inhibition” value (% Inhibition) is 22.05%. For `CCCN(CCCN(CCCN(CCC)C(C)C)c1cc(C)nc(Nc2ccc(Cl)cc2)n1)C(C)C` [TCMDC-138003], the “% Inhibition” value was 44.69%.

Consider `COc1cccc(C(=O)NC(C=Cc2ccccc2)c2cc(Cl)c3cccnc3c2O)c1` (stereo not drawn) [TCMDC-125550], for which the “% Inhibition” value is reported as 112.7%. Still for that read-out and setting: then `CCOC(=O)c1ccc(OCCOc2ccccc2)cc1` [TCMDC-125533], with 1.604%.

As for `CC(C)C(C(=O)n1cc2c(ccc3nc(N)nc(N)c32)n1)C(C)C` [TCMDC-137334], the “% Inhibition” value stood at -12.47%. Consider `O=C(NCc1ccccc1)NC(CCCN1CCC(Oc2cccc(Cl)c2)CC1)c1ccc(Cl)c(Cl)c1` (stereo not drawn) [TCMDC-141903], for which the “% Inhibition” value turned out to be -17.97%. Still for that read-out and setting: to `CC(C)CN1CCN(c2nc(C#N)c3c(c2C(=S)NC2CCCCC2)CC(C)(C)OC3)CC1` [TCMDC-124173] belongs 83.9%; to `CC1CN(Cc2cccc(-c3ccc(-c4nc5ccccc5[nH]4)cc3)c2)CC(C)O1.O=C(O)C(F)(F)F` (stereo not drawn) [TCMDC-133816], -91.64%; to `Cc1cc(-c2c[nH]c3ncc(-c4cccc5ncccc45)cc23)ccc1C(=O)O.O=C(O)C(F)(F)F` [TCMDC-136377], 16.5%.

Take `O=C(NCc1ccc(Cl)c(Cl)c1)[C@H]1CNCCN1C(=O)c1ccccc1` [TCMDC-141240]: the “% Inhibition” value is 16.71%. Take `COc1cccc2[nH]c(NCCCNCc3cc(Br)cc(Br)c3)nc12` [TCMDC-139984]: the “% Inhibition” value is listed as 1.75%. Still for that read-out and setting: to `COc1cc(F)c2nccc([C@@H](O)CN3CCC(NCc4nc5c(F)cccc5[nH]4)CC3)c2c1` [TCMDC-140970] belongs -8.506%. As to `COc1cc(Cc2cnc(N)nc2N)cc(OCCCC(=O)O)c1OC` [TCMDC-137359], the “% Inhibition” value is given as 3.526%.

As to `Cc1cc(N[C@@H](Cc2ccccc2)C(=O)NCc2cccs2)nc(NCCc2ccc(F)cc2)n1` [TCMDC-134787], the “% Inhibition” value was 66.5%.
